Measurements as given in PubChem BioAssay (EPA / NIEHS).
Some structures have more than one record in an assay (separate samples or runs), and their calls can disagree. Active and inactive are the calls of the source. How the source made its calls: active means hit-call score of the fitted dose curve at least 0.9, where 1 is the maximum; inactive means score below 0.9.

read-out: Interleukin-1 alpha (IL1a), IL1A (gene 3552); test: BSK_LPS_IL1a: BioMAP Diversity Plus: LPS Assay for Interleukin-1 alpha (IL1a) Biomarker Activity (AID 2283080); details: primary human HUVEC with PBMC; actives raise or lower the signal
Experimental: BSK_LPS is a cell-based, multiplexed-readout assay that uses umbilical vein endothelium and peripheral blood mononuclear cells, a human vascular primary cell co-culture, with measurements taken at 24 hours after chemical dosing in a 96-well plate.BSK_LPS_IL1a is an assay component measured in the BSK_LPS assay. It measures IL-a antibody related to regulation of gene expression using ELISA technology.Data from the assay component BSK_LPS_IL1a was analyzed into 1 assay endpoint. This assay endpoint, BSK_LPS_IL1a, was analyzed with bidirectional fitting relative to DMSO as the negative control and baseline of activity. Using a type of binding reporter, gain or loss-of-signal activity can be used to understand changes in the signaling as they relate to the gene IL1A. Furthermore, this assay endpoint can be referred to as a primary readout, because this assay has produced multiple assay endpoints where this one serves a signaling function. To generalize the intended target to other relatable targets, this assay endpoint is annotated to the cytokine intended target family, where the subfamily is interleukins.
The levels of cell surface (or secreted, indicated by the prefix "s") biomarker endpoints were measured by ELISA. Overt cytotoxicity to cells in confluent adherent cultures (all systems other than the BT system) was assessed by measuring total protein levels using sulforhodamine B (SRB) staining in parallel cultures at the time of biomarker measurements, indicated as SRB endpoints. For proliferation assays for adherent cell types, individual cell types are cultured at sub-confluence and relative cell numbers quantified by SRB staining at time points optimized for each system (48 h: 3C and CASM3C systems; 72 h: BT and HDF3CGF systems; 96 h: SAg system). SRB was performed by staining cells with 0.1% SRB after fixation with 10% TCA and reading wells at 560 nm.Viability and proliferation of PBMC (T cells) was quantified by Alamar Blue reduction for the SAg and BT systems. For PBMC viability (referred to as PBMC Cytotoxicity within the assay endpoint names), cells were plated (75,000/well in a 96-well plate) and then chemical samples added for 1 h before addition of activators, SEB and TSST-1 (20 ng/mL final concentration each). Cells were incubated for 90 h. Then, Alamar Blue (20 uL/well) (Invitrogen, Cat DAL1100) was added for 6 h, and the plates were read with a fluorescence microplate reader at 546/580 nm (excitation/emission). For PBMC proliferation, cells were plated and activated as above but incubated for only 16 h prior to addition of Alamar Blue. Plates were read after 6 h.

AC50, active:
CN(C)c1ccc(C(c2ccccc2)c2ccc(N(C)C)cc2)cc1 34.7 µM
CC(C)CC(=O)CC(C)CC(C)C (stereo not drawn) 35 µM
CCCCCCCCCCC1CO1 (stereo not drawn) 31.8 µM
COc1ccccc1Oc1c(NS(=O)(=O)c2ccc(C(C)(C)C)cc2)nc(-c2ncccn2)nc1OCCO 10.4 µM
CCCCCCCCCCCCCCCCCC[N+](C)(C)C 1.22 µM

outcome, inactive:
O=C(C(=O)c1ccccc1)c1ccccc1
COc1cc(CNC(=O)CCCC/C=C/C(C)C)ccc1O
CCCCCCC(O)CCCCCCCCCCC(=O)OC (stereo not drawn)
CN(C)Cc1cc(C(C)(C)C)c(O)c(C(C)(C)C)c1
Cc1cccnc1
O=[N+]([O-])c1cc(S(=O)(=O)Nc2ccccc2)ccc1Nc1ccccc1
CC(C)C1OCCN1CCOC(=O)NCCCCCCNC(=O)OCCN1CCOC1C(C)C (stereo not drawn)
OC(C(F)(F)F)(C(F)(F)F)C(O)(C(F)(F)F)C(F)(F)F
C1CN(CCOCCN2CCOCC2)CCO1
CCCCCCCCCC/C=C/C1CC(=O)OC1=O (stereo not drawn)
Cc1cc(-n2nc3ccc(Cl)cc3n2)c(O)c(C(C)(C)C)c1
COc1ccccc1Oc1c(NS(=O)(=O)c2ccc(C(C)(C)C)cc2)nc(-c2ncccn2)nc1OCCO
CN(C)CCC(c1ccc(Cl)cc1)c1ccccn1 (stereo not drawn)
COc1ccc(C(=O)c2ccccc2O)c(O)c1
COC(=O)/C=C\C(=O)OC
Cc1c(C(N)=O)cc([N+](=O)[O-])cc1[N+](=O)[O-]
CC[N+](CC)(CC(=O)Nc1c(C)cccc1C)Cc1ccccc1
Oc1cccc2ccccc12
CC[N+](CC)(CC(=O)Nc1c(C)cccc1C)Cc1ccccc1 (tested in a mixture with another compound)
Sc1nc2ccccc2s1
CCC[Si](OC(C)=O)(OC(C)=O)OC(C)=O
CCC(C)=NO
CCCCC(CC)COC(=O)C=Cc1ccc(OC)cc1 (stereo not drawn)
